The values that follow come from PubChem BioAssay (EPA / NIEHS).

By AC50 is commonly meant the concentration giving half of the maximal activity seen.

Active and inactive are the calls of the source. The calls were made as follows: active = hit-call score of the fitted dose curve at least 0.9, where 1 is the maximum; inactive = score below 0.9.

This assay is described as follows: ATG_EGR_CIS: Attagene CIS-FACTORIAL HepG2 Assay for human Early Growth Response 1 (EGR1) (AID 2282938). Conditions: HepG2 Attagene CIS-FACTORIAL EGR reporter mRNA; actives raise or lower the signal. An outline of the steps: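 HepG2, transient MRTU transfection (cis promoters), 24 h compound. RNA → RT (oligo-dT) → PCR → 6-FAM labelling → HpaI cut → CE fluorescence. Bidirectional fit, DMSO baseline.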
On to `CCC(Cc1c(I)cc(I)c(N)c1I)C(=O)O` (stereo not drawn), for which the call was inactive.
The same measure, in the same setting: for `C=C(C)CCCC` the value was “inactive”; for `OCC(F)(F)C(F)(F)C(F)(F)C(F)(F)C(F)(F)C(F)(F)CO`, “inactive”; for `C[C@]12CC[C@H]3C(=CCc4cc(O)ccc43)[C@@H]1CCC2=O`, “inactive”.
`Oc1ccc(C2(c3ccc(O)c(C4CCCCC4)c3)CCCCC2)cc1C1CCCCC1`: the AC50 was 8.92 µM (active).
Regarding `O=C(O)CCC(F)(F)C(F)(F)C(F)(F)C(F)(F)C(F)(F)C(F)(F)C(F)(F)F`, the call was inactive.
On the same count and under the same terms, for `NCC(F)(F)C(F)(F)C(F)(F)C(F)(F)C(F)(F)C(F)(F)F` the value was “inactive”.
Same read-out and setting: the value for `CC(C)C(=O)OCc1ccccc1` was “inactive”.
On the same count and under the same terms, for `CO[Si](C)(CCC(F)(F)C(F)(F)C(F)(F)C(F)(F)C(F)(F)C(F)(F)F)OC` the value was “inactive”.
Consider `CCCCCCCCCc1ccc(OCCO)cc1`, for which the outcome was inactive.
The same measure, in the same setting: the value for `FC(F)(F)C(F)(F)C(F)(F)C(F)(F)C(F)(F)C(F)(F)C(F)(F)CCI` was “inactive”; that for `C[Si](C)O[Si](C)C` was “inactive”; that for `Cc1cnccn1` was “inactive”.
Consider `NCC(F)(F)C(F)(F)C(F)(F)C(F)(F)C(F)(F)C(F)(F)C(F)(F)C(F)(F)F`, for which the molecule was classed as inactive.
The same measure, in the same setting: for `OCC(F)(F)C(F)(F)C(F)(F)CO` the value was “inactive”; for `CN(C)C(C)(C)CO`, “inactive”.
The same measure, in the same setting: for `Nc1cc([N+](=O)[O-])cc(Cl)c1O` the value was “inactive”; for `CCCCCCCCCCCCC[N+](C)(C)Cc1ccccc1`, “inactive”; for `OCCCc1cccnc1`, “inactive”.
Same read-out and setting: the value for `O=C(Cl)C(F)(F)C(F)(F)C(F)(F)C(F)(F)C(F)(F)C(F)(F)C(F)(F)F` was “inactive”; that for `Cc1cc(C)c(O)c(C(C)(C)C)c1` was “inactive”; that for `CCC(=O)OC(C)c1ccccc1` (stereo not drawn) was “inactive”.
For `COc1ccccc1C=O`, the molecule was classed as inactive.
Still for that read-out and setting: the value for `O=c1cccc[nH]1` was “inactive”; that for `CCCCCCCCCCCC(=O)Cl` was “inactive”.
Regarding `CCN=C1C=CC(=C(c2ccc(N(CC)CC)cc2)c2ccc(N(CC)CC)cc2)c2ccccc21`, the AC50 is 0.78 µM (active).
Take `NC(=O)C(F)(F)C(F)(F)C(F)(F)F`: the call was inactive.
On to `CC(C)CC=C(C=O)c1ccccc1`, for which the call was inactive.
For the molecule `OCC(F)(F)C(F)(F)C(F)(F)C(F)(F)C(F)(F)C(F)(F)C(F)(F)C(F)(F)CO`, the outcome was inactive.
Regarding `F[Si-2](F)(F)(F)(F)F`, the outcome was inactive.
Same read-out and setting: for `NC(=O)C(F)(F)C(F)(F)C(F)(F)C(F)F` the value was “inactive”.
With `O=C(O)C(F)(F)OC(F)(F)C(F)(F)OC(F)(F)C(F)(F)OC(F)(F)F`, the outcome was inactive.
The same measure, in the same setting: for `CCCCC(CC)COC(=O)c1ccc(N(C)C)cc1` (stereo not drawn) the value was “inactive”.
The same measure, in the same setting: the value for `CCCCCCCCCCCCCC[P+](CCCC)(CCCC)CCCC` was “inactive”; that for `C=CCOC(=O)CC(C)C` was “inactive”; that for `O=C=Nc1cccc2c(N=C=O)cccc12` was “inactive”.
Consider `CC(O)C#CC(C)O` (stereo not drawn), for which the half-maximal activity concentration (AC50) was 82.9 µM (active).
As for `CCOCN(C(=O)CS(=O)(=O)O)c1c(C)cccc1CC`, the molecule was called inactive.
